# Assay results from PMC4336329 (PLoS ONE, 2015).
# The whole screen tested about 310,000 compounds, of which about 14,000 (4.5%) showed an effect of 50% or more. The effect is printed as a negative number. The sample holds strong results, similar compounds and a random draw of the others, so the mix is not that of the screen.
# Biological target: human ether-à-go-go-related gene (hERG) potassium channel (human, UniProt Q12809)
# Assay: primary screen, population patch clamp on CHO cells stably expressing hERG; higher = less effect of the substance
# 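Also: peak tail current of the secondary pulse compared with the same well before compound.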
# Sequence of human ether-à-go-go-related gene (hERG) potassium channel (Q12809 whole entry, looked up): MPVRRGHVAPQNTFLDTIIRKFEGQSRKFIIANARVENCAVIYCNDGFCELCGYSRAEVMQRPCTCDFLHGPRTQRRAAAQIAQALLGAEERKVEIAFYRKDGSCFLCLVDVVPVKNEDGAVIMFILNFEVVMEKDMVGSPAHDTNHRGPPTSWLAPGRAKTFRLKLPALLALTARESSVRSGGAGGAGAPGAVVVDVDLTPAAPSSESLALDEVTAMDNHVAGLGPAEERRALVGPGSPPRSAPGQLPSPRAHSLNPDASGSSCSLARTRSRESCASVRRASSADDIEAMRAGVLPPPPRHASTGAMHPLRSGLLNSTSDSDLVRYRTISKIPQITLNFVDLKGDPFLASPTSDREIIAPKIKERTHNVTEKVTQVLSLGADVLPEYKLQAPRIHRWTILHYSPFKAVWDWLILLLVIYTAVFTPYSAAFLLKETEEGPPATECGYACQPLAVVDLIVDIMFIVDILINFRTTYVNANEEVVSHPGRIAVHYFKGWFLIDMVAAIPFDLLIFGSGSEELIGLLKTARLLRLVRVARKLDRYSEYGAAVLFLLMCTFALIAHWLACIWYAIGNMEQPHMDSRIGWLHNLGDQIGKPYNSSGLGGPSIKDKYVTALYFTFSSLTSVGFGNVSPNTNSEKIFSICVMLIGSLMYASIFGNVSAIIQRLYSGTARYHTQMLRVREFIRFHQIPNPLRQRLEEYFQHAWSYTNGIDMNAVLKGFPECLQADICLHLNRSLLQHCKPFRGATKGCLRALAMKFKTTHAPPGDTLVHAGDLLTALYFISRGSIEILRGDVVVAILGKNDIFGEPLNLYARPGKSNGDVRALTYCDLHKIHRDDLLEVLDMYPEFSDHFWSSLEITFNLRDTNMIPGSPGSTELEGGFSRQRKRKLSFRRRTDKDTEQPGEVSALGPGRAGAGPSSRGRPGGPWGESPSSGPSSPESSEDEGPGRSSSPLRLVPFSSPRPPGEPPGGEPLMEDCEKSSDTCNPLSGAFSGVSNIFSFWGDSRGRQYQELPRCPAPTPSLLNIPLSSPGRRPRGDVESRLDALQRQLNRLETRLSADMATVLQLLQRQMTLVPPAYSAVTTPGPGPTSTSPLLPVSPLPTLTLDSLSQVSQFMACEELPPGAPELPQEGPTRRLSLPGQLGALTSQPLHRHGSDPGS
row,SMILES,"hERG current change (%, negative = inhibition) at 10uM [%]"
1,CC(=O)NC(CC(=O)OCC(=O)c1c(N)n(CC(C)C)c(=O)n(C)c1=O)c1ccccc1 (stereo not shown),-3.32
2,CCCCCCCSc1nnc(-c2ccccc2N)c(=O)[nH]1,6.86
3,Cc1ccccc1-n1c(-c2ccco2)nc2ccccc2c1=O,1.78
4,O=C(NC1CCCCC1)C1CCN(C(=O)c2ccc(Cl)cc2)CC1,-6.16
5,COc1cccc(S(=O)(=O)N2CCN(Cc3ccc4c(c3)OCO4)CC2)c1,-24.4
6,COc1ccc(OCC(=O)Nc2cccc(S(=O)(=O)N(C)c3ccccc3)c2)c([N+](=O)[O-])c1,-6.21
7,COC(=O)C1CN(C(=O)COc2ccc(Cl)cc2Cl)c2ccccc2O1 (stereo not shown),-2.51
8,CNC(=O)CNC(=O)Nc1ccc(Cl)c(Cl)c1,9.11
9,Cc1cc(C)c(NC(=O)c2cccc3c2C(=O)N(C2CCCCC2)C3)c(C)c1,-11
10,CCCn1c(CN2CCN(C(=O)OCC)CC2)nc2cc(NC(C)=O)ccc21,12.8
11,COC(=O)C(C(=O)OC)C(C[N+](=O)[O-])c1ccc(OC)c(OC)c1 (stereo not shown),-22.7
12,O=C(NCCCN1CCOCC1)c1ccccc1NS(=O)(=O)c1ccc(F)cc1,-41.5
13,COc1nc2ccccc2nc1N1CCN(C)CC1,-23.9
14,CCCCC12CN3CCN(CC(C3)/C1=N\NC(=O)c1ccccc1N)C2,-70.8
15,CCCCN(C)C(=O)c1nc2ccccn2c1CN1CCN(C/C=C/c2ccccc2)CC1,-83.9
16,Cc1nc2c(-c3ccc(F)cc3)c(C)nn2c(C)c1CCC(=O)N1CCOCC1,-53.3
17,Cc1ccc(-c2nn(-c3ccc(F)cc3)cc2C(=O)N2CCN(C3CCS(=O)(=O)C3)CC2)cc1 (stereo not shown),-61.6
18,Cc1cccc(C)c1NC(=O)CSc1nnc(C)c(=O)[nH]1,15.1
19,COc1ccc(-c2cc(C(F)(F)F)nc(-n3cc(Cl)cn3)n2)cc1,-18.5
20,Cc1cccc(NC(=O)CN2C(=O)c3ccccc3C2=O)c1C,0.742
21,Cc1cc(N2CCCC2)nc(-c2ccccc2O)n1,-1.15
22,Cn1c(CCN2CCCCC2)nc2cc(NC(=O)COc3ccccc3)ccc21,-78
23,Cc1cc(C[n+]2ccsc2N)c2ncccc2c1.[Br-],-48.2

row,SMILES,"hERG current change (%, negative = inhibition) at 10uM [%]"
1,O=C(Nc1cccc([N+](=O)[O-])c1)c1ccccc1,7.97
2,O=C(CNC(=O)c1ccccc1Cl)OC1CCOC1=O (stereo not shown),13.5
3,Cc1ccc(SC/C(O)=C(\C#N)c2nc3ccccc3s2)cc1,29.9
4,CCN(C(=O)COC(=O)C1=COCCO1)c1ccccc1,-2.33
5,Cc1ccc(-n2nnnc2SCC(=O)c2c(N)n(CC(C)C)c(=O)n(C)c2=O)cc1,-69.1
6,O=C(O)COc1ccccc1/C=N/NC(=O)CN1CCN(S(=O)(=O)c2ccc(Br)cc2)CC1,4.89
7,Cc1cc2oc(C(=O)Nc3c(C)n(C)n(-c4ccccc4)c3=O)c(C)c2cc1Cl,-72.2
8,Cc1ccc(C)c(NC(=S)N/N=C2\CCc3ccccc32)c1,9.03
9,COc1ccc(C(=O)Nc2cccc(/C=C(\CCC(=O)O)c3nc4ccccc4s3)c2)cc1,8.59
10,CC(=O)C[C@@H](O)CC(=O)[C@H]1OC(=O)CCCCCCc2ccccc21,-2.65
11,O=C(O)CSc1nnc(-c2cccs2)n1-c1ccc(Cl)cc1,-6.94
12,O=C(CCCc1ccccc1)NCCCc1ccccc1,-10.9
13,CCN(CC)CCn1c(-c2ccc(C)cc2)nc(=S)c2c1CC(C)(C)OC2,-0.55
14,OC(CNCCNc1ncccc1C(F)(F)F)COc1ccc(F)cc1 (stereo not shown),-72
15,CNC(=O)C(=O)NCCN1CCN(S(=O)(=O)c2ccc3ccccc3c2)CC1,29.3
16,Cc1ccc(CNC(=O)C2CCN(c3nnc(N4CCCC4=O)s3)CC2)cc1,14.4
17,CC(=O)Nc1ccc(CN2CCN(c3cccc(C(F)(F)F)c3)CC2)cc1,-38
18,CC(C)=CC(=O)N1CC[C@@H](N2CCN(c3ccccc3F)CC2)[C@H](O)C1,1.23
19,CCOC(=O)C1CCCN(C/C=C/c2ccccc2)C1 (stereo not shown),-24.5
20,CCn1c(SCc2ccccc2)nnc1-c1ccc(S(=O)(=O)N2CCCCC2)cc1,-36.2
21,CCN(CC)c1ccc2cc(C(N)=O)c(=N)oc2c1,-58.5
22,O=c1c2cn[nH]c2nc(SCc2cc(=O)n3cc(Br)ccc3n2)n1-c1ccc(Br)cc1,-24.8
23,CSc1n[nH]c2nc3c(c(=O)n12)C1(CCCCC1)Cc1ccccc1-3,-13
